Screens as filed in PubChem.
Pf Dd2 inh = blocks in vitro growth of P. falciparum Dd2. actives 4.3% (n = 120,000). P. falciparum Dd2 growth, SYBR Green, 72 h. Potency, µM (series often up to 28.9 µM), for inactives: top-dose activity, negative = inhibition, usual class: inhibitors; active = well fitted inhibition curve with a large enough effect;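 note: plate controls were DMSO vehicle for no effect and reference drug for full effect; nearly all actives have a fitted effect of over 65% in size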
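Readout: SYBR Green fluorescence, 485 nm excitation, 535 nm emission, after ~16 h lysis at 37C. Before that, Dd2-infected red cells (2.5% hematocrit) grew 72 h with compound, 29 uM top final concentration.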
* marks the source's active call; other numbers are inactive results; i = inactive; [ ] = another dose, or the depositor's remark. This excerpt belongs to a sample that is enriched for hits. Potency is the fitted concentration of half-maximal effect.

SMILES	Pf Dd2 inh
O=C(NC1CC1)C1CCC(=O)N(CCCc2ccccc2)C1 (stereo not given)	-10.8%
CCCCNC(=O)C1CCCN(C2CCN(Cc3ccncc3)CC2)C1 (stereo not given)	-27.9%
CCN(CC)S(=O)(=O)c1ccc2oc(C(=O)N(C)Cc3ccccc3)c(C)c2c1	-22.4%
CCOC(=O)c1ccc(N2C(=O)c3[nH]nc(-c4ccc(C)cc4)c3C2c2ccc(O)c(OCC)c2)cc1 (stereo not given)	7.08µM*
COc1ccc(NC(=O)c2c(NC(=O)COc3ccccc3)sc3c2CCCCC3)cc1	11.0%[0.594 µM]
Cc1ccncc1C(=O)N[C@@H]1CN(Cc2ccccc2)C[C@H]1CN(C)C	-10.9%
COC[C@H]1NC(=O)CC[C@H]1C(=O)NCCc1ccccc1	5.3%
O=C(NCc1ccc(F)cc1)c1cc(C2CC2)nc2onc(C3CCCNC3)c12 (stereo not given)	8.91µM*
COc1ccc(-c2cnc3[nH]cc(CC(=O)N4CCNC(=O)C4)c3c2)cc1	7.94µM*
O=C(c1c(OCC2CC2)cc(=O)n2c1CCCCC2)N1CCOCC1	62.0%
CNC(=O)[C@H]1C[C@H](Oc2ccccc2)CN1C(=O)NCc1ccc(OC)cc1	-8.8%
COc1ccc(CN2CCOC[C@H]2c2ncc(-c3ccc(S(C)(=O)=O)cc3)[nH]2)cc1	i
O=C(NC1CC1)C1(c2ccc(Cl)cc2)CCOCC1	8.9%[44.1 µM]
C[C@H]1[C@@H]2[C@@H](O)C([C@H](C)C(=O)N3CCCC3)CC[C@@]2(C)CC[C@@H]1NC(=O)Nc1cccc(F)c1 (stereo not given in full)	i
Cc1ccc(C(=O)NC2CCN(C(=O)N3CC4CC(C3)[C@H]3CCCC(=O)N3C4)CC2)cn1 (stereo not given in full)	-23.8%
c1cc(-c2noc([C@@H]3CCCN3Cc3ncc[nH]3)n2)cc(N2CCOCC2)n1	13.0%[44.1 µM]
COCCc1nn2c(=O)cc(COC(=O)c3cccs3)nc2s1	45.3%[5.79 µM]
CC(=O)NCCCC(=O)N1CCC2(CC1)CN(C(=O)NC(C)C)CCO2	-6.7%
Cc1ccc(NC(=O)CCCn2nc(C)c3c(C)n(-c4ccccc4)nc3c2=O)cc1Cl	13.9%
CCCn1cc(-c2ccncc2)cc1C(=O)NCc1ccc(C)o1	-0.6%
Cc1ccc(OCC(=O)N2CCN(CCc3ccncc3)CC2)cc1C	10µM*
Cc1cccc(C(=O)Nc2sc3c(c2C(=O)Nc2ccccc2)CCC3)c1	32.9%
CC(=O)Nc1cccc(-c2cc(-c3ccncc3)c3cncn3c2)c1	i
COc1cccc(N2C(=O)NC(=NC3CCCCC3)C23CCCN(C(=O)c2ccccc2)C3)c1 (stereo not given)	14.7%
Cc1cn2nc(C(=O)NCCc3ccc(S(N)(=O)=O)cc3)cc2c(N2CCCC2)n1	21.6%
SMILES	Pf Dd2 inh
CCN1CCC2(Cc3ccccc3CN(C(=O)Cc3ccccc3)C2)C1 (stereo not given)	11.2µM*
COc1ccc(C(=O)Nc2nc3c(s2)C[C@@H]2[C@](C)(CO)[C@H](O)CC[C@@]2(C)[C@@H]3CC(=O)NCc2ccco2)cc1	2µM*
O=C(C1CCCC1)N1CC2(CCCN(Cc3c[nH]c4ccccc34)C2)Cc2ccccc21 (stereo not given)	7.08µM*
COc1ccccc1C(=O)N(Cc1ccco1)Cc1ccccc1F	-7.2%
CO[C@H]1[C@H](NC(=O)c2ccc(C)nc2)c2ccccc2C12CCNCC2	-0.9%
CC1CCC2(CC1)OCC(C(=O)NCc1ccccc1)N2C(=O)c1cccc(Cl)c1 (stereo not given)	i
COC(=O)C1=C(C)N=C2SC=C(CC(=O)NCc3ccccc3)N2C1c1ccccc1F (stereo not given)	-19.2%
CCOc1ccccc1NC(=O)N1CCCC(Cc2ncc(C)n2C(C)C)C1 (stereo not given)	1.78µM*
COc1ccc(S(=O)(=O)N2CCC3(CC2)CC(OC)CCO3)cc1 (stereo not given)	11.7%
COc1ccccc1C(=O)N1CCN(Cc2cc(=O)oc3cc(C)ccc23)CC1	-4.2%
COc1cc(C2C(C(=O)Nc3ccc(C)cc3C)=C(C)Nc3nc(SCc4ccccc4)nn32)cc(OC)c1OC (stereo not given)	-2.4%
CCc1nncn1C1CCN(S(=O)(=O)c2cccc(F)c2)CC1	-13.0%
O=C(CCC1N=C2c3ccccc3N=C(SCc3cccc(Cl)c3)N2C1=O)NCCc1ccccc1 (stereo not given)	38.0%
CN(C)C(=O)c1ccc(-c2ncc3c(n2)OCCN(Cc2ccccc2)C3=O)cc1	2.24µM*
CCCS(=O)(=O)c1ncc(Cl)c(C(=O)N(Cc2ccccc2)Cc2ccco2)n1	7.8%
Cc1cc(CN(C)C(=O)CC(c2ccccc2)c2ccccc2C)n[nH]1 (stereo not given)	-10.5%
COc1ccc(NC(=O)C2(C)CCCc3cnc(Nc4cccnc4)nc32)cc1 (stereo not given)	i
COc1ccc(CN(CC2CCCO2)C(=O)C2CCN(CC(N)=O)CC2)cc1 (stereo not given)	-20.0%
COCCN1CC(C(=O)NCCOc2ccccc2)CCC1=O (stereo not given)	-7.1%
O=C(c1cc(F)ccc1F)N1CC2CC(C1)[C@H]1CCCC(=O)N1C2 (stereo not given in full)	-3.2%
CN1c2cc(C(=O)Nc3cccc(F)c3)ccc2C(=O)N2CCCCC21 (stereo not given)	-11.4%
O=C1Nc2cnccc2C2(CCN(C(=O)OCc3ccccc3)C2)O1 (stereo not given)	i
COc1ccc([S+](=O)([O-])N2CCC3(CC2)OCCN(CC2CC2)C3=O)cc1	-5.1%[44.1 µM]
O=C(COc1ccc(F)cc1)NCC(=O)N1CCCCCCNC(=O)CC1c1ccccc1 (stereo not given)	-12.4%
CC(C)CC(=O)N1C[C@@H]2CCCN3CCC[C@@H]([C@H]23)[C@H]1CCCC(=O)NCC1CC1	-25.9%
SMILES	Pf Dd2 inh
COc1ccc(CN2CC[C@H](c3nnc(-c4ccncc4)o3)C2)cc1	i
Cc1cc(Br)ccc1NC(=O)Cn1cc(S(=O)(=O)N2CCN(c3ccccc3F)CC2)c2ccccc2c1=O	5.8%
CN(CCO)C[C@@H]1CN(C(=O)c2ccc3c(c2)CCC3)C[C@@H]1CO	-9.7%
CC(C)CN1C(=O)CO[C@H](c2ccc(NS(=O)(=O)c3cccc(F)c3)cc2)[C@H]1CO	i
Cc1ccc(-n2nc(-c3c(C)nc4scc(CC(=O)N5CCOCC5)n4c3=O)cc2C)cc1	i
O=C(O)c1ccc(-c2cccnc2)cc1	1.3%[44.1 µM]
COc1ccc(CCC(=O)NCc2ccc3c(c2)CCN3C(=O)c2ccccc2)cc1	6.31µM*
O=C(c1cccs1)N1CC[C@H](c2nnc(-c3ccc(Cl)cc3)o2)C1	-15.0%[44.1 µM]
COc1ccc(-n2nc3ccc(NC(=O)COc4ccc(C)c(C)c4)cc3n2)cc1	6.3%
COCC1CN(C(C)=O)CC12CCN(Cc1ccc(F)c(F)c1)CC2 (stereo not given)	-0.2%
COc1ccc(-c2nc3sc(CCNC(=O)c4ccc(Br)o4)c(C)n3n2)cc1	8.91µM*
COCc1cc(C[C@@H]2C[C@H](NC(=O)c3ccnc(Cl)c3)C2(C)C)no1	i
COc1cccc(N2C(=O)NC(=NC3CCCC3)C23CCCN(Cc2ccsc2)C3)c1 (stereo not given)	8.91µM*
O=C(C1CCOC1)N1CCC(C(=O)O)(n2ccc(-c3ccco3)n2)CC1 (stereo not given)	4.2%
Cc1ccc(NC(=O)Cn2nc3n(c2=O)CCCC3)cc1F	i
CCO[C@H]1CN(C(=O)COc2ccc(Cl)cc2C)C[C@@H]1O	0.8%
COC[C@H]1CCCN1C(=O)C[C@@H]1O[C@H](CNC(=O)c2ccccc2)[C@@H](O)[C@H]1O	7.3%[44.1 µM]
COc1cccc(-c2cc3c(=O)n(CCNC(=O)C4CCN(C(C)=O)CC4)ccn3n2)c1	-11.8%
COC(=O)CNC(=O)C1CCc2nnc(-c3ccccc3OC)n21 (stereo not given)	36.7%
O=C(NCc1cccnc1)[C@@H]1C[C@@H](c2ccc(F)cc2)N(CCOc2ccccc2)C1	8.91µM*
COc1cc(C(=O)Nc2nc3c(s2)C[C@]2(C)CC[C@@H]4[C@H](OC(=O)[C@H]4C)[C@H]2[C@@H]3C)cc(OC)c1OC	-25.0%
